ATXN2 expr inh = Primary qHTS for Inhibitors of ATXN expression; AID 1745845, 2022; HEK-293 ATXN2-luciferase reporter, luminescence, 24 h; hit rate 0.72% among 360,000; Potency, µM (titrated, usually from 57 µM), inactives show at the top dose activity change, negative = inhibition, actives largely listed as inhibitors; note: % is set by controls: 0 for no effect and ±100 for the full control effect; nearly all actives have a fitted effect of over 55% in size
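qHTS (up to 57 uM final) was run with 24 h compound exposure of reporter cells at 37 °C. Each well was multiplexed: SteadyGlo luminescence measured ATXN2-luciferase expression after a fluorogenic Gly-Phe-AFC viability readout (25 uM final).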
A549 viability = Nrf2 qHTS screen for inhibitors: counterscreen for cytotoxicity. A549 ARE-Fluc cells, CellTiter-Fluor viability, 18-24 h. Potency, µM (highest dose often 46 µM), for inactives: at the top dose activity change, negative = cytotoxicity, usual class: inhibitors. hit rate 0.16% among 390,000. AID 504648, 2011; note: % is set by controls: 0 for no effect and ±100 for the full control effect
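A549 ARE-Fluc cells in 5% FBS OPTI-MEM, 5000 cells/well, rested 2 h then exposed to compounds in concentration-response for 18-24 h at 37 °C. Viability by CellTiter-Fluor fluorescence (Ex 405/Em 525) after 30 min; luciferase luminescence (BugLite, 15 min, RT) read afterwards.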
Nrf2 ARE act = qHTS of Nrf2 Activators; Potency, µM (highest dose often 46.1 µM), without a hit: at the highest dose activation, most hits filed as activators; hit rate 0.31% among 410,000; AID 624171, 2012; AREc32 ARE-luciferase reporter (MCF7-derived line), luminescence, 24 h; note: % of control where 0% means no effect; nearly all actives have a fitted effect of over 65% in size
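ARE-driven firefly luciferase activity in AREc32 cells measured after a 24 hr compound exposure at 37 deg C, using Steady-Glo reagent and a 30 min room-temperature hold.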
Nrf2 block = Nrf2 qHTS screen for inhibitors. hit rate 2.1% among 360,000. A549 ARE-Fluc reporter, luciferase luminescence, 18-24 h. AID 504444, 2011. Potency, µM (doses to about 46 µM), without a hit: top-dose activity change, negative = inhibition, usual class: inhibitors; note: % is set by controls: 0 for no effect and ±100 for the full control effect; nearly all actives have a fitted effect of over 60% in size
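Reporter: ARE-Fluc in A549. Exposure: 18-24 h, 37 °C, 5% CO2, 5% FBS OPTI-MEM. Readouts: fluorescent cytotoxicity (CellTiter-Fluor), then luminescent Nrf2 signal after BugLite.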
S2 tox = Viability Counterscreen for Primary qHTS for Inhibitors of ATXN expression | S2 cells (HEK-293 line with an ATXN2-luciferase reporter) viability, CellTiter-Fluor protease fluorescence, 24 h | Potency, µM (titrated, usually from 56.7 µM), hits mostly cytotoxic | hit rate 0.49% among 400,000 | AID 651635, 2014; note: nearly all actives have a fitted effect of over 40% in size
An asterisk follows results filed as active; [ ] = another dose, or the depositor's remark. In the library only some 2.9% were active in any assay of this set; here they are far more common. Calls come from the whole dose curve; as a rule, active = well fitted curve in the direction sought with a large enough effect; inconclusive = small, poorly fitted or top-dose-only effect, or another doubt; inactive = no such curve, though single readings can be large; an effect the other way counts as inactive or inconclusive. Potency is the fitted concentration of half-maximal effect.

How did O=C(Cn1c(=O)oc2ccccc21)Nc1ccccc1C(F)(F)F do in these assays?
ATXN2 expr inh: -17.8%; A549 viability: -3.5%; Nrf2 ARE act: 0.3%; Nrf2 block: 0.7%; S2 tox: inactive

Results for CC(C)N(C(=O)COC(=O)c1ccccc1C(=O)c1ccc(Cl)c([N+](=O)[O-])c1)C(C)C ?
ATXN2 expr inh: inconclusive; A549 viability: -27.8%; Nrf2 ARE act: 2.24µM*; Nrf2 block: inconclusive; S2 tox: inactive

How did COc1ccc(C2C(C#N)=C(C)NC3=C2C(=O)CC(C)(C)C3)cc1 (stereo unspecified) do in these assays?
ATXN2 expr inh: -5.6%; A549 viability: -11.9%; Nrf2 ARE act: -0.3%; Nrf2 block: 13.3%; S2 tox: inactive

Results for COc1ccc(CNC(=O)NS(=O)(=O)c2ccc(C)cc2)cc1 ?
ATXN2 expr inh: 0.2%; A549 viability: 7.7%; Nrf2 ARE act: -1.3%; Nrf2 block: 0.8%; S2 tox: inactive

Results for CCCCN=C1NN=C(c2ccc3c(c2)OCCO3)CS1 ?
ATXN2 expr inh: -35.2%; A549 viability: -3.4%; Nrf2 ARE act: -0.9%; Nrf2 block: inconclusive; S2 tox: inactive

Results for CCC(=O)Nc1cc(OC)c(NC(=O)c2ccccc2)cc1OC ?
ATXN2 expr inh: -0.7%; A549 viability: -2.9%; Nrf2 ARE act: 11.9%; Nrf2 block: 4.3%; S2 tox: inactive

What do the screens show for `O=S(=O)(c1ccccc1)c1nc(-c2ccco2)oc1NCc1cccnc1`?
ATXN2 expr inh: 8.1%; A549 viability: 2.0%; Nrf2 ARE act: 3.5%; S2 tox: inactive

What do the screens show for `C(=N\Nc1nc2ccccc2s1)/c1ccccn1`?
ATXN2 expr inh: inconclusive; A549 viability: -9.5%; Nrf2 ARE act: -1.2%; Nrf2 block: inconclusive; S2 tox: inconclusive

Results for O=C(CC1C(=O)NCCN1Cc1ccc(F)c(F)c1)NCCn1cccn1 (stereo unspecified) ?
ATXN2 expr inh: 7.0%; A549 viability: -8.4%; Nrf2 ARE act: -0.4%; Nrf2 block: 9.0%; S2 tox: inactive

How did CC(=O)c1cccc(NC(=O)c2nc(-c3ccccc3)oc2C)c1 do in these assays?
ATXN2 expr inh: -28.4%; A549 viability: -4.1%; Nrf2 ARE act: 2.6%; Nrf2 block: inconclusive; S2 tox: inactive

Results for COc1cc(C(=O)Nc2nc(-c3ccc(Cl)cc3)c(C)s2)ccc1OCC(=O)Nc1ccc(F)cc1 ?
ATXN2 expr inh: inconclusive; A549 viability: inconclusive; Nrf2 ARE act: 0.4%[9.22 µM]; Nrf2 block: 20.6µM*

How did C=CCn1c(Sc2ncc([N+](=O)[O-])s2)n[nH]c1=O do in these assays?
ATXN2 expr inh: inconclusive; A549 viability: inconclusive; Nrf2 ARE act: -2.5%; Nrf2 block: 2.4%; S2 tox: 29.9µM*

What do the screens show for `COc1cc2c3nnc(-c4ccc(F)cc4)c-3cn(Cc3ccccc3)c2cc1OC`?
ATXN2 expr inh: 15.8µM*; A549 viability: 6.7%; Nrf2 ARE act: 8.1%; Nrf2 block: 0.9%; S2 tox: inactive

What do the screens show for `C=CC[C@@H](CC(=O)N(CCO)Cc1ccccc1)C(=O)N[C@H](COC(=O)[C@H](CC=C)CC(=O)OC(C)(C)C)Cc1c[nH]c2ccccc12`?
ATXN2 expr inh: inconclusive; A549 viability: inconclusive; Nrf2 ARE act: -1.7%; Nrf2 block: inconclusive; S2 tox: 22.4µM*

Results for COc1ccc(C(=O)COC(=O)CN2CC(=O)Oc3ccccc32)cc1Br ?
ATXN2 expr inh: inconclusive; A549 viability: -19.0%; Nrf2 ARE act: 14.1µM*; Nrf2 block: 0.2%; S2 tox: inconclusive

What do the screens show for `O=C(CN1c2ccccc2Sc2ccccc21)NNC(=O)Nc1ccc(Cl)c(Cl)c1`?
ATXN2 expr inh: -10.4%; A549 viability: -18.6%; Nrf2 ARE act: 7.4%; Nrf2 block: inconclusive; S2 tox: inactive

What do the screens show for `Clc1ccc2ccc3cccnc3c2n1`?
A549 viability: -12.0%; Nrf2 ARE act: 0.4%; Nrf2 block: -15.7%; S2 tox: inactive

Results for COc1ccc(-n2c3c(cc(C(=O)NCc4ccco4)c2=O)C(=O)CC(C)(C)C3)cc1 ?
ATXN2 expr inh: 3.7%; A549 viability: -1.0%; Nrf2 ARE act: 7.0%; Nrf2 block: 4.6%; S2 tox: inactive

Results for CC(=O)NC(CC(=O)Nc1nc(-c2ccc(N(C)S(C)(=O)=O)cc2)cs1)c1ccccc1 (stereo unspecified) ?
ATXN2 expr inh: -24.5%; A549 viability: -23.6%; Nrf2 ARE act: 3.6%; Nrf2 block: 20.6µM*; S2 tox: inactive

Results for Cc1ccc(-c2noc(CNS(=O)(=O)c3ccc(F)cc3)n2)cc1 ?
A549 viability: 0.3%; Nrf2 ARE act: 0.0%; Nrf2 block: 1.1%

Results for Clc1ccccc1/C=N/NC1=Nc2cccc3cccc1c23 ?
ATXN2 expr inh: -34.8%; A549 viability: inconclusive; Nrf2 ARE act: 17.3%; Nrf2 block: inconclusive; S2 tox: 12.6µM*

What do the screens show for `CCCn1c(CNC(=O)c2ccc(F)cc2)nc2ccccc21`?
ATXN2 expr inh: -9.1%; A549 viability: 1.8%; Nrf2 ARE act: -0.3%; Nrf2 block: -2.9%[9.27 µM]; S2 tox: inconclusive

Results for Cc1ccc(-c2nnc(N3CCN(C(=O)COc4ccccc4)CC3)c3ccccc23)cc1 ?
ATXN2 expr inh: inconclusive; A549 viability: inconclusive; Nrf2 ARE act: 3.2%; Nrf2 block: 18.4µM*; S2 tox: inactive

Results for OCC1OC(n2ccc3c(NO)ncnc32)C(O)C1O (stereo unspecified) ?
ATXN2 expr inh: inconclusive; A549 viability: 2.06µM*; Nrf2 ARE act: -1.8%; Nrf2 block: inconclusive; S2 tox: inconclusive

Results for O=C(O)c1cc2cccc(S(=O)(=O)N3CCOCC3)c2cc1O ?
ATXN2 expr inh: 1.4%; A549 viability: 2.8%; Nrf2 ARE act: -0.3%; Nrf2 block: 11.2%; S2 tox: inactive

What do the screens show for `Oc1cccc(Nc2c3ccccc3nc3ccccc23)c1`?
A549 viability: inconclusive; Nrf2 ARE act: 8.5%; Nrf2 block: 23.1µM*

Results for CN1C(=O)/C(=C/c2cccc(Cl)c2)Sc2ccc(C(=O)N3CCOCC3)cc21 ?
ATXN2 expr inh: inconclusive; A549 viability: -29.7%; Nrf2 ARE act: 3.1%; Nrf2 block: 14.6µM*; S2 tox: inactive

How did COc1ccc(NC(=O)N2CCCC2C(=O)Nc2cccc(C)c2C)cc1 (stereo unspecified) do in these assays?
ATXN2 expr inh: 2.3%; A549 viability: 0.4%; Nrf2 ARE act: -0.2%; Nrf2 block: 2.8%; S2 tox: inactive

How did COc1cccc(C(=O)Oc2c(CN3CCOCC3)cc(Cl)c3cccnc23)c1 do in these assays?
ATXN2 expr inh: 10µM*; A549 viability: inconclusive; Nrf2 ARE act: -0.7%; Nrf2 block: inconclusive; S2 tox: inconclusive

How did COc1ccc(S(=O)(=O)c2nnn(-c3cc(Cl)c(OC)cc3OC)c2C)cc1 do in these assays?
ATXN2 expr inh: inconclusive; A549 viability: -1.7%; Nrf2 ARE act: -0.2%; Nrf2 block: -25.5%; S2 tox: inactive

What do the screens show for `CCOC(=O)c1c(NC(=O)COC(=O)Cn2c(C)nc3ccccc32)sc2c1CCCC2`?
ATXN2 expr inh: 4.1%; A549 viability: -1.9%; Nrf2 ARE act: -0.6%; Nrf2 block: 1.2%; S2 tox: inactive

Assay outcomes: PubChem BioAssay, National Center for Advancing Translational Sciences (NCATS)
